Measurements published in PubChem BioAssay (NCATS).
Active and inactive are the calls of the source.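 Rule for the calls: active = compounds whose dose series gives a full or clear partial fitted curve of increased nuclear translocation; inconclusive = weak partial curve or effect only at the top dose; inactive = no dose-dependent translocation response.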

target: Glucocorticoid receptor (Homo sapiens) (UniProt P04150); assay: GR-GFP Redistribution (AID 450); details: U2OS GR-GFP nuclear translocation, laser cytometry, 2 h; series mostly up to 20.6 µM
Potency is the fitted concentration of half-maximal effect.

Glucocorticoid receptor (Homo sapiens), sequence (P04150 whole entry, looked up): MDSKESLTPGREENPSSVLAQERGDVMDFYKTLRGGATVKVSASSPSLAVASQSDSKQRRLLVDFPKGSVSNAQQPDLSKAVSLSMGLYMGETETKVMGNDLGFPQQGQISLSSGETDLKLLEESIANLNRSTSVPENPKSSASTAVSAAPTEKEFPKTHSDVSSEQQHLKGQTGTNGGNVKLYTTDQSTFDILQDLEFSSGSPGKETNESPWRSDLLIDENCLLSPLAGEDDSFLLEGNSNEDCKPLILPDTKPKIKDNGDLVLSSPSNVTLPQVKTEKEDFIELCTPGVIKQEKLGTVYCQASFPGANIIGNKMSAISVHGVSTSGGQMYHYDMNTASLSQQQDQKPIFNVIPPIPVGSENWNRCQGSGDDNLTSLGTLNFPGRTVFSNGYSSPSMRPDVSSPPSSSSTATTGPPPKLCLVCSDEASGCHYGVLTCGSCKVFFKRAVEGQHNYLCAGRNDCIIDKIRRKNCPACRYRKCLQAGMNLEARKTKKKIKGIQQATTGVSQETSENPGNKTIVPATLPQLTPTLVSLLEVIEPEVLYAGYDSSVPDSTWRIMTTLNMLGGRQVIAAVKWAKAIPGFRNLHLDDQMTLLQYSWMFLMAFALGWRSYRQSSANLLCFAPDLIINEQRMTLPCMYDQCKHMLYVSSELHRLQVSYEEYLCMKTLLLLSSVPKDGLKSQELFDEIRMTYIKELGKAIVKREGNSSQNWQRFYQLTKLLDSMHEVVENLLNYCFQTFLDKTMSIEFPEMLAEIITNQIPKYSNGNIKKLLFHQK

Potency, inactive:
CCCCOC(=O)CCc1nc2ccccc2[nH]1 > 20.6 µM
Cc1c(NS(=O)(=O)c2cccc3nsnc23)c(=O)n(-c2ccccc2)n1C > 20.6 µM
Cc1cc(NC(=O)CSc2nc(-c3cccnc3)ccc2C#N)no1 > 20.6 µM
COc1cc(C)nc(N(C)S(=O)(=O)c2ccccc2Cl)n1 > 20.6 µM
CCOC(=O)C1CCN(c2ncnc3c2cnn3-c2ccc(OC)cc2)CC1 > 20.6 µM
O=C(CCCN1C(=O)c2ccccc2C1=O)N1CCC(c2ccccc2)C1 (stereo not given) > 20.6 µM
Cn1c(=O)[nH]c(=O)c2c1nc(Br)n2CCSc1ncccn1 > 20.6 µM
COc1ccc(/C(O)=C2\C(=O)C(=O)N(CCN(C)C)C2c2cccc(OC)c2OC)cc1Cl (stereo not given) > 20.6 µM
CCOC(=O)c1ccc(N2CC(O)=C(c3nc4ccccc4c(=O)[nH]3)C2=N)cc1 > 20.6 µM
CC(C)c1cc(NCCCN2CCOCC2)n2c(nc3ccccc32)c1C#N > 20.6 µM
COc1cccc(N2CCN(C(=O)c3ccc(=O)oc3)CC2C)c1 (stereo not given) > 20.6 µM
O=C(NCCc1ccccc1)/C(=N\O)c1ccccc1 > 20.6 µM
C/C(=N\O)c1c(C)c2ccccc2n1C > 20.6 µM
COc1ccc2[nH]c(C)c(C(=O)CN3CCc4cc(OC)c(OC)cc4C3)c2c1 > 20.6 µM
COC(=O)c1cc(OC)c(OC)cc1N > 20.6 µM
Cn1c(=O)[nH]c(=O)c2c1nc(N1CCN(c3cccc(Cl)c3)CC1)n2CCCc1ccccc1 > 20.6 µM
O=C(C1=C(O)C(=O)N(c2ncccn2)C1c1cccc(Cl)c1)c1ccco1 (stereo not given) > 20.6 µM
Cc1nc(NCCCO)c(C#N)c2c1COC(C)(C)C2 > 20.6 µM
CNS(=O)(=O)c1cccc2nsnc12 > 20.6 µM
Cc1cc(=O)oc(C)c1C(=O)Nc1ccc2nsnc2c1 > 20.6 µM
CCN(CC)CCn1c(O)c(N=O)c2ccccc21 > 20.6 µM
COc1ccccc1C1(CC(=O)N2CCOCC2)CCOC(C(C)C)C1 (stereo not given) > 20.6 µM
CCCNC(=O)N(C)c1nncnc1C(=O)NC > 20.6 µM
Cc1cc(O)c(C(C)C)cc1N=C1CSC(=O)N1 > 20.6 µM
COc1cc(C(=O)Nc2ccccn2)cc(OC)c1OC > 20.6 µM
Cc1nc2sc(C)c(C)c2c(=O)o1 > 20.6 µM
CCCCc1nc(N2CCOCC2)c(C#N)c2c1COC(C)(C)C2 > 20.6 µM
COc1ccccc1NC(=O)CSc1nnc(-c2ccc(NC(C)=O)cc2)n1C > 20.6 µM
COC(=O)CSCC(=O)Nc1cc2c(cc1C(C)=O)OCO2 > 20.6 µM
CCOC(=O)c1c(C(F)(F)C(F)(F)C(F)(F)C(F)(F)F)n[nH]c1C > 20.6 µM
O=C(c1cc(N2CCCCC2)nc2ccccc12)N1CCOCC1 > 20.6 µM
CCOC(=O)CNC(=O)CNC(=O)c1ccc(OC)cc1 > 20.6 µM
CC(C)C(C(=O)Nc1ncn[nH]1)N1C(=O)c2ccccc2C1=O (stereo not given) > 20.6 µM
O=C1[C@@H]2[C@H](C(=O)N1O)[C@H]1C=C[C@@H]2C1 > 20.6 µM
COc1cc(C2C(C(=O)c3cccs3)=C(O)C(=O)N2c2cc(C)on2)ccc1O (stereo not given) > 20.6 µM
CCOc1ccc(C2/C(=C(/O)c3ccc(F)cc3)C(=O)C(=O)N2CCCN(C)C)cc1 (stereo not given) > 20.6 µM
Cc1ccc2[nH]c(CCN(C)C)c(CC#N)c2c1 > 20.6 µM
CCCCC(CCC(=O)Nc1ccc(C(=O)OCC)cc1)C(=O)O (stereo not given) > 20.6 µM
C=C(C)C1Cc2c(C)nn(-c3nc(C)cc(C)n3)c2C1 (stereo not given) > 20.6 µM
COc1ccc(OC)c(N=C(C)C2=C(O)COC2=O)c1 > 20.6 µM
